In the library only some 19% were active in any assay of this set; here they are far more common.
HT1080 IDH1KD tx = qHTS for induction of synthetic lethality in tumor cells producing 2HG: qHTS for the HT-1080-IDH1KD cell line | HT-1080 IDH1 knockdown viability, ATP luminescence, 48 h | AID 686971, 2013 | Potency, µM (series often up to 46.1 µM), without a hit: at the highest dose activity, negative = toxicity, actives largely listed as cytotoxic | 2% of 360,000 active;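 also: potency is read from the fitted curve at half-maximal effect; 0% = DMSO wells and -100% = cell-free medium wells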
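Knockdown cells (IDH1KD HT-1080) received compounds 2 h after plating at 750 cells/well and were kept 48 h at 37 °C in 5% FBS RPMI. A CellTiter-Glo luminescence read gave % activity for curve fitting.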
DT40 TDP1 CPT = qHTS for Inhibitors of human tyrosyl-DNA phosphodiesterase 1 (TDP1): qHTS in cells in presence of CPT. Potency, µM (doses to about 46.2 µM), inactives show top-dose activity change, negative = growth inhibition, actives largely listed as inhibitors. chicken DT40 Tdp1-/-;hTDP1 cells + 20 nM CPT, ATP luminescence, 48 h. AID 686979, 2013. 12% of 420,000 active; also: potency is read from the fitted curve at half-maximal effect; nearly all actives have a fitted effect of over 55% in size
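Cell growth measured by CellTiter-Glo luminescence after a minimum 48 h, 37 C compound exposure with 20 nM CPT in Tdp1-knockout DT40 cells stably expressing hTDP1, seeded 400/well; qHTS titration format.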
IL-1B inflam inh = qHTS for Inhibitors of Inflammasome Signaling: IL-1-beta AlphaLISA Primary Screen; 4.7% of 360,000 active; activity change, % at 57.5 µM; THP-1 LPS/ATP IL-1B secretion, AlphaLISA, 16 h; stronger effect = lower value; in the data active = activity change below about -50%; inconclusive = mostly about -30% to -49%
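Secreted IL-1B measured by AlphaLISA bead assay after 16 h compound exposure of THP-1 cells; compounds (final up to 57.5 uM) added 1 h before LPS (250 ng/mL) and ATP (1.25 mM) stimulation; lower signal means less secretion.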
ELG1 repair inh = qHTS screen for small molecules that inhibit ELG1-dependent DNA repair in human embryonic kidney (HEK293T) cells expressing luciferase-tagged ELG1; AID 504467, 2011; HEK293T ELG1-luciferase reporter, luminescence, 16 h; DNA damage induced by 5-fluorouridine; 2.3% of 330,000 active; Potency, µM (titrated, usually from 46.1 µM), without a hit: at the top dose activity change, negative = inhibition, most hits filed as inhibitors; also: potency is read from the fitted curve at half-maximal effect; nearly all actives have a fitted effect of over 55% in size
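In this reporter screen, reduction of luminescence relative to DMSO vehicle indicated activity. Compounds and 5-fluorouridine were added together to 2,000 cells per well, incubated for 16 hr at 37 °C, then developed with ONE-Glo.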
DT40 TDP1 no CPT = qHTS for Inhibitors of human tyrosyl-DNA phosphodiesterase 1 (TDP1): qHTS in cells in absence of CPT; DT40 Tdp1-/- hTDP1 cells, no CPT, ATP luminescence, 48 h; 15% of 420,000 active; Potency, µM (doses to about 46.2 µM), for the others: at the top dose activity change, negative = growth inhibition, usual class: inhibitors; AID 686978, 2013; also: potency is read from the fitted curve at half-maximal effect; nearly all actives have a fitted effect of over 55% in size
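A cellular qHTS used chicken DT40 cells lacking endogenous Tdp1 but carrying stably transfected human TDP1. Compounds were applied without camptothecin, and cell growth kinetics were judged by ATP-dependent luminescence after ≥48 hr.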
HT1080NT lethal = qHTS for induction of synthetic lethality in tumor cells producing 2HG: qHTS for the HT-1080-NT fibrosarcoma cell line; AID 686970, 2013; Potency, µM (doses to about 46.1 µM), for the others: at the highest dose activity, negative = less viability, hits mostly cytotoxic; 1.6% of 360,000 active; HT-1080-NT fibrosarcoma viability, CellTiter-Glo ATP luminescence, 48 h;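 also: NT is the 2HG producing partner of a matched IDH1 knockdown line; potency is read from the fitted curve at half-maximal effect; 0% = DMSO-treated cells and -100% = media-only wells without cells; nearly all actives have a fitted effect of over 55% in size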
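Toxicity toward the 2HG-producing NT line was scored as %Activity, normalised to DMSO and no-cell wells, from CellTiter-Glo luminescence after 48 hours' treatment.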
Active calls of the source: *; ? = inconclusive; nt = not tested or not shown; [ ] = dose if it differs, or a comment. Unless noted, calls follow the shape of the dose curve; as a rule, active = well fitted curve in the direction sought with a large enough effect; inconclusive = small, poorly fitted or top-dose-only effect, or another doubt; inactive = no such curve, though single readings can be large; an effect the other way counts as inactive or inconclusive. Unless noted, % is scaled to controls: 0 for no effect and ±100 for the full control effect.

SMILES	HT1080 IDH1KD tx	DT40 TDP1 CPT	IL-1B inflam inh	ELG1 repair inh	DT40 TDP1 no CPT	HT1080NT lethal
CC1(C)N=C(N)N=C(N)N1c1cccc(C#N)c1	0.23µM*	?	26	nt	1µM*	?
Cc1ccc(/C=C/C(=O)Nc2cccc3ncccc23)o1	1%	?	-21	2%	?	0%
CCNc1nc(C(=O)O)nc(N2CCOCC2)n1	24%	3%	10	-1%	-9%	1%
Cc1nn(CC(=O)NC(C)c2ccccc2)c(=O)c2ccccc12 (stereo unspecified)	9%	-9%	1	5%	-2%	2%
Oc1ccc(/C=N/N2CCCCC2)cc1O	-22%	?	16	?	?	-4%
COc1ccc(-n2nc([N+](=O)[O-])c(=NCCc3ccc(OC)c(OC)c3)n2O)cc1	-16%	15µM*	?	?	21µM*	-12%
COC(=O)C[C@H]1CC[C@H](NS(=O)(=O)c2cn(C)cn2)[C@@H](CO)O1	16%	-4%	2	nt	16%	1%
Cc1nn(-c2ccccn2)c2c1C(=O)C(Br)CC2 (stereo unspecified)	-4%	5.2µM*	-106*	1%	3.7µM*	-8%
C=CCN(CC=C)C(=S)NC(=O)/C=C/c1ccccc1	14%	?	20	-2%	23µM*	10%
Cc1ccc(S(=O)(=O)N/N=C\c2cn(-c3ccccc3)nc2-c2ccccc2)cc1	0%	2%	-8	27%	-3%	?
CCN(C(=O)Nc1cn(CC(C)C)c(=O)c2ccccc12)c1cc(C)ccc1C	nt	9.2µM*	nt	nt	9.2µM*	nt
Cc1ccc2[nH]c(C(=O)O)c(NC(=O)CN3CCN(c4cccc(C)c4C)CC3)c2c1	?	?	45	-5%	23µM*	?
CCOc1ccc(Nc2nc(N)c3ccccc3n2)cc1	18µM*	7.3µM*	-91*	?	?	21µM*
Nc1c(Cl)ncnc1NCC(O)CO (stereo unspecified)	20%	-3%	nt	9%	-14%	12%
CC(=O)N1CCCC(N2CCN(c3cccc(C(F)(F)F)c3)CC2)C1 (stereo unspecified)	3%	4%	-5	4%	2%	0%
CCN1C(=NCc2ccc(OC)cc2)N[C@@H](c2ccccc2)C(C(=O)OC)=C1C	-6%	?	-24	-3%	?	1%
COc1cc(NC(=O)COc2ccc(C)c(C)c2)ccc1NC(=O)c1ccco1	6%	17%	-7	22%	-3%	15%
COc1ccccc1-c1cc2nc(NCCc3ccncc3)ccn2n1	9%	?	-23	nt	?	2%
Cc1ccc(/C=C2/CNC/C(=C/c3ccc(C)cc3)C2=O)cc1	23µM*	7.3µM*	-106*	nt	13µM*	15µM*
CCCc1nc(-c2cc3ccc(C)cc3[nH]c2=O)no1	5%	-27%	-4	?	-6%	2%
CCCCNC(=O)C[C@@H]1C[C@@]2(C(=O)OC)CC(C)(C)CC=C2N(Cc2ccccc2)C1=O	-1%	?	-28	nt	?	-16%
COc1cc(NC(=O)Cn2c(=O)nc(-c3ccccc3F)c3cc(Cl)ccc32)cc(OC)c1	nt	15µM*	nt	nt	10µM*	nt
COCCNC(=O)C1CCCN(C(=O)/C=C/c2ccccc2)CC1 (stereo unspecified)	3%	1%	19	nt	-3%	24%
CCOc1ccc(CN(C)C(=O)c2ccc(S(=O)(=O)N(C)c3ccccc3OC)cc2)cc1	-17%	?	-24	?	10µM*	-9%[9.24 µM]
CCC(=O)OCOc1ccc(/C=C2/CCC(CN(C)C)C2=O)cc1 (stereo unspecified)	16µM*	2.3µM*	-1	nt	2.9µM*	?
SMILES	HT1080 IDH1KD tx	DT40 TDP1 CPT	IL-1B inflam inh	ELG1 repair inh	DT40 TDP1 no CPT	HT1080NT lethal
CC1(C(=O)NS(=O)(=O)C2CC2)CCCN(C(=O)Cc2ccc3ccccc3c2)C1 (stereo unspecified)	2%	9.2µM*	25	nt	10µM*	?
FC(F)c1nc2nc(Cl)c(Cl)nc2[nH]1	?	16µM*	41	nt	?	-13%
O=C(CN1CCN(C/C=C/c2ccccc2)CC1)NCc1ccc(Cl)cc1	?	5.8µM*	-5	?	4.6µM*	?
O=C(OCc1nnc(-c2ccccc2)o1)c1ccc(S(=O)(=O)NCc2ccco2)cc1	0%	?	0	10%	23µM*	13%
CCOc1cc(N2CCOCC2)c(OCC)cc1NC(=O)CN1C(=O)NC(Cc2ccccc2)C1=O (stereo unspecified)	14%	3%	-1	-1%	-19%	14%
CN(C)CCNC(=O)Cn1ccc2cc(S(=O)(=O)N3CCCCC3)ccc21	-6%	2%	0	23%	22%	-1%
CCOC(=O)CC(NS(=O)(=O)c1ccc2[nH]c3c(c2c1)CCCC3)c1ccccc1Cl (stereo unspecified)	nt	18µM*	nt	nt	?	nt
CN(C1=C(NC(=O)c2ccc(Cl)cc2)C(=O)c2ccccc2C1=O)c1ccccc1	-29%	5.8µM*	-74*	?	10µM*	-21%
CC1=C(C(=O)N2CCCC(N3CCN(c4cccc(C(F)(F)F)c4)CC3)C2)OCCO1 (stereo unspecified)	3%	?	1	-17%	?	0%
COc1ccc(CCNC(=O)c2cc3ccccc3oc2=O)cc1	8%	10%	1	16%	3%	6%
COc1ccc(-c2cc(=O)oc3cc(OCC(C)=O)ccc23)cc1	1%	-24%	-1	?	-24%	1%
Cc1ccc(CCNC(=O)CN2C(=O)COc3ccc(S(=O)(=O)N4CCOCC4)cc32)cc1	11%	-28%	4	7%	19%	11%
